The source of these data is PubChem BioAssay AID1963315 (National Center for Advancing Translational Sciences (NCATS), 2024).

Results filed as inconclusive are left out. A number with no mark means an inactive call. Active and inactive are the calls of the source. Calls come from the whole dose curve.

Chain of Tyrosine-protein kinase ABL1 (Homo sapiens) (P00519 whole entry, looked up): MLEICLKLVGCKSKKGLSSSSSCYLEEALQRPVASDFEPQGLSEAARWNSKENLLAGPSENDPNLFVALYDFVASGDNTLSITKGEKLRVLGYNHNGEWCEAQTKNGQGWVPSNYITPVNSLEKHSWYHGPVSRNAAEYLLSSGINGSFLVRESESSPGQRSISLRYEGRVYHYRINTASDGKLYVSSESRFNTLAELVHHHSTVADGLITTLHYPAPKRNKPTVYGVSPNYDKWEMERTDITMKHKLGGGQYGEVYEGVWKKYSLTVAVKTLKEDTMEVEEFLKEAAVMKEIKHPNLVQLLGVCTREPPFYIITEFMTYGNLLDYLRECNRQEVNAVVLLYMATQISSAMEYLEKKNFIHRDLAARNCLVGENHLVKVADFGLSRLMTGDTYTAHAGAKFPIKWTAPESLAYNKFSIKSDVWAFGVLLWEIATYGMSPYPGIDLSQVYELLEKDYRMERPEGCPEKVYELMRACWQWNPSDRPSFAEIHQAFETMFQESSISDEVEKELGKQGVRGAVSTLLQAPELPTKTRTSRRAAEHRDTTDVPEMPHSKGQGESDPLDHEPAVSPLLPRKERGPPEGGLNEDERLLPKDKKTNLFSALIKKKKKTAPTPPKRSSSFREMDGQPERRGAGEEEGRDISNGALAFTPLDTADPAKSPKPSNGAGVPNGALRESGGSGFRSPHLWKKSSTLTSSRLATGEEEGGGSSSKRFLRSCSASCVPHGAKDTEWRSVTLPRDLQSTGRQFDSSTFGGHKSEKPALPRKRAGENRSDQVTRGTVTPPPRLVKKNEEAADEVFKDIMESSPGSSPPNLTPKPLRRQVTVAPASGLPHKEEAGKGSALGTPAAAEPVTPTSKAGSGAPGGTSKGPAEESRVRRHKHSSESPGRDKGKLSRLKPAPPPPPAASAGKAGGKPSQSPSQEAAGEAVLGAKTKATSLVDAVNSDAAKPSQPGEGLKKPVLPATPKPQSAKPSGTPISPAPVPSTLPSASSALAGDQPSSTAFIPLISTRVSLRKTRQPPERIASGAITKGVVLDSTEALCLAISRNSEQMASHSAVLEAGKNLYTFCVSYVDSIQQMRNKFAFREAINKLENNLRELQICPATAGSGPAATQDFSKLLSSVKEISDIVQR

The assay concerns the target Tyrosine-protein kinase ABL1 (Homo sapiens) (UniProt P00519). As to the kind of experiment: ABL1 kinase (ABL1-N-HiBiT) SDR gain of signal screen. The note with it: Purified ABL1-N-HiBiT enzyme, Nano-Glo HiBiT luminescence, 30 min compound incubation; series mostly up to 32.9 µM; activity change, gain of signal: at the top concentration. The essentials:
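ABL1-N-HiBiT at 10 nM final in ATP-free buffer, preincubated with compounds 30 min at room temperature in the dark; Nano-Glo HiBiT reagent added, 10 min further incubation, luminescence read for gain of signal versus DMSO.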
In general terms: With HiBiT, luminescence reflects the tagged protein that the partner subunit can reach.
For the compound `FC(F)(F)c1ccc(/C=C/c2nc(COc3ccc(CCCCn4ccnn4)cc3)co2)cc1`, the “activity change, gain of signal” value is -2.47%. Consider `COc1cc(N2CCC(N3CCN(C)CC3)CC2)ccc1Nc1ncc(Cl)c(Nc2ccccc2P(C)(C)=O)n1`, for which the Potency is 605 nM (active). With `CC[C@@](C)(Nc1ccnc(-c2c[nH]c3ncccc23)n1)C(=O)NCC(F)(F)F`, the Potency is 1440 nM (active).
